These results are taken from PubChem BioAssay AID504467 (National Center for Advancing Translational Sciences (NCATS), 2011).

The campaign covered roughly 330,000 compounds. About 7,700 (2.3%) were called active. Another 26% or so got no clear call; they are omitted. The sample as a whole holds a higher share of actives than the screen did. A number with no mark means an inactive call. Calls follow the shape of the dose curve; as a rule, active = well fitted inhibition curve with a large enough effect; inconclusive = small, poorly fitted or top-dose-only effect, or effect the other way; inactive = flat fitted curve, though single readings scatter.
% is scaled to controls: 0 for no effect and ±100 for the full control effect; potency is read from the fitted curve at half-maximal effect.

A short description of this assay: qHTS screen for small molecules that inhibit ELG1-dependent DNA repair in human embryonic kidney (HEK293T) cells expressing luciferase-tagged ELG1. Also: nearly all actives have a fitted effect of over 55% in size. As to conditions: HEK293T ELG1-luciferase reporter, luminescence, 16 h, DNA damage induced by 5-fluorouridine; series mostly up to 46.1 µM; activity change, negative = inhibition: at the top concentration. The method, boiled down:
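DMSO vehicle served as the neutral condition. Each well held 2,000 cells given 5-fluorouridine plus compound; after 16 hr at 37 °C/5% CO2, ONE-Glo was added and luciferase measured 30 min later.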
On the technique in general: In qHTS, concentration-response curves come from the screen itself.
`CCOC(=O)C1CCCN(C(=O)c2ccc(C)c(S(=O)(=O)N3CCCCC3)c2)C1` (stereo unspecified): the “activity change, negative = inhibition” value is -20.4%.
Consider `CS(=O)(=O)c1ccc2nc(NC(=O)c3ccc(N4CCCC4=O)cc3)sc2c1`, for which the “activity change, negative = inhibition” value is -12.2%.
With `COc1cc(C(=O)NCC(=O)N2CC=C(c3ccccc3)CC2)cc(OC)c1OC`, the “activity change, negative = inhibition” value is 0%.
As to `CCCCC(C(=O)OCC(=O)c1ccc(OC)cc1)N1C(=O)c2ccccc2C1=O` (stereo unspecified), the “activity change, negative = inhibition” value was -24%.
As to `CC(C)(C)OC(=O)C[C@@H]1C/C=C\C[C@@H](CC(=O)N[C@H](CO)Cc2ccccc2)C(=O)NCCOC1=O`, the “activity change, negative = inhibition” value is 0.537%.
For `Cc1ccc(NC(=O)c2cccc(S(=O)(=O)N3CCCc4ccccc43)c2)nc1`, the Potency is 18.3 µM (active).
Consider `Clc1cccc(-c2nc3nc4ccccc4nc3n2Cc2ccco2)c1`, for which the “activity change, negative = inhibition” value is -13.2%.
On the same count and under the same terms, the result for `O=C(O)C1CCN(c2ccc([N+](=O)[O-])cc2[N+](=O)[O-])CC1` reads 18.3%.
In the case of `CCc1ccccc1OCC(=O)Nc1ccc(C)c(S(=O)(=O)N2CCCCCC2)c1`, the Potency was 20.6 µM (active).
Consider `O=C(O[C@@H]1[C@H](Cc2ccccc2)NS(=O)(=O)[C@H]2C[C@@H]3C=C[C@]12O3)c1ccccc1Br`, for which the “activity change, negative = inhibition” value was 4.88%.
On the same count and under the same terms, as for `CC(OC(=O)/C=C/c1ccccc1)C(=O)Nc1ccc(C(N)=O)cc1` (stereo unspecified), the figure is 17.8%.
On the same count and under the same terms, as for `CC(=O)c1ccc(S(=O)(=O)N(C)CCCC(=O)N(C)Cc2ccccc2F)cc1`, the figure is -16.6%.
Still for that read-out and setting: as for `O=C(Nc1cccc2ccccc12)N1CCN(Cc2ccc3c(c2)OCO3)CC1`, the figure is -2.1%; as for `COc1ccc(NC(=O)C2CCC(CNC(=O)[C@@H]3Cc4ccccc4CN3)CC2)cc1` (stereo partly specified), 13.7%.
In the case of `Cc1cccc(N(Cc2ccccc2)C(=O)c2ccccc2F)c1`, the “activity change, negative = inhibition” value is -11.6%.
As for `CN(Cc1nc2ccccc2s1)C(=O)c1ccc(F)cc1`, the “activity change, negative = inhibition” value was 11.3%.
On to `COc1ccccc1NC(=O)C1=C(C)Nc2nc3ccccc3n2C1c1cccs1` (stereo unspecified), for which the Potency is 9.2 µM (active).
Take `O=C(c1ccc(Cl)nc1)N1CCN(S(=O)(=O)c2ccc3c(c2)OCCO3)CC1`: the “activity change, negative = inhibition” value was -27.2%.
With `Cc1ccc(NC(=O)C2CCC(C(C)(C)C)CC2)cc1S(=O)(=O)N1CCOCC1` (stereo unspecified), the Potency was 23.1 µM (active).
Consider `COc1ccc(CCN2C(=O)C(C)=C(C)C2=O)cc1OC`, for which the “activity change, negative = inhibition” value is 6.36%.
The same measure, in the same setting: as for `CCn1ccnc1CN(C)C(=O)c1cc(COc2ccc(-n3cncn3)cc2)on1`, the figure is 1.51%; as for `CCC(C(=O)NC1CCCC1)N(C(=O)Cn1nnc(-c2ccc(C)o2)n1)c1ccc(OC)c(OC)c1` (stereo unspecified), 17.5%; as for `O=c1[nH]c(NCCO)nnc1Cc1ccc(Cl)cc1`, -2.82%.
Still for that read-out and setting: the result for `COc1ccccc1-c1nn(Cc2ccccc2)cc1C(=O)N1CCN(c2ncccn2)CC1` reads -22.5%; that for `C=CCC[C@@H](Cc1ccc(F)cc1)C(=O)OC[C@@H](C)NC(=O)[C@H](CC=C)CC(=O)N(CCO)Cc1ccccc1`, 0%.
On the same count and under the same terms, the result for `CN(C)CCCNC(=O)c1ccc2[nH]c3ccccc3c2c1` reads -10.4%.
As for `C=CCCC(=O)Nc1nc(C)c(-c2csc(Nc3ccc(Cl)cc3)n2)s1`, the Potency was 18.4 µM (active).
Turning to `CCCCn1nc(C(=O)Nc2cccc(C(=O)NC3CC3)c2)c2ccccc2c1=O`, the Potency was 13 µM (active).
For `Cc1ccc(NC(=S)N(CCN2CCCCC2)Cc2ccco2)cc1C`, the “activity change, negative = inhibition” value is -4.93%.
Consider `c1ccc(-c2cc3c(NCC4COc5ccccc5O4)ncnc3s2)cc1` (stereo unspecified), for which the Potency was 20.6 µM (active).
On the same count and under the same terms, as for `COc1cccc(NC(=S)N(CCc2c(C)[nH]c3ccccc23)Cc2ccco2)c1`, the figure is 20.6 µM (active); as for `Cc1ccccc1N1CCN(C2CCCN(C(=O)c3cn4c(C)cccc4n3)C2)CC1` (stereo unspecified), 16.4 µM (active).
As for `COc1ccc2[nH]c(=O)c(CN(Cc3nnnn3CCc3ccccc3)CC3CCCO3)cc2c1` (stereo unspecified), the “activity change, negative = inhibition” value was -2.53%.
Still for that read-out and setting: the result for `Cc1cccc(N(C(=O)c2sc(C)nc2C)C(C(=O)NCC2CCCO2)c2ccccc2)c1` (stereo unspecified) reads -6.84%; that for `O=C(NC1CCCCCC1)C1CCN(C(=O)c2ccc(Cl)cc2)CC1`, 0.0569%.
As for `O=C(CSc1nc2ccccc2c(=O)n1Cc1ccc(F)cc1)NCC1CCCO1` (stereo unspecified), the “activity change, negative = inhibition” value was 4.76%.
Still for that read-out and setting: as for `Cc1nc2ccccc2c(-c2ccccc2)c1C(=O)c1ccccc1`, the figure is -18.7%.
With `COc1ccc(-c2c(C#Cc3ccsc3)c3cc(-c4ccc(CN5CCOCC5)cc4)ccc3n2C)cc1`, the “activity change, negative = inhibition” value is 15.4%.
For the molecule `COc1ccccc1CNC(=O)C1CCCN(S(=O)(=O)c2cccc3cccnc23)C1` (stereo unspecified), the “activity change, negative = inhibition” value is -0.624%.
For the molecule `O=C(c1cccs1)n1nc(NCc2ccccc2)nc1NCc1ccccc1`, the Potency is 25.9 µM (active).
As to `C=CCn1c(SCc2c(C(=O)OC)sc(N)c2C(=O)OC)nnc1-c1ccc(Cl)cc1`, the Potency was 23.1 µM (active).
For `Cc1ccc2nc(SCC(=O)N3CC(C)OC(C)C3)nc(=O)n2c1` (stereo unspecified), the “activity change, negative = inhibition” value is 28.1%.
The same measure, in the same setting: as for `CCN(CC(=O)Nc1ccc(S(=O)(=O)N2CCCC2)cc1)CC(=O)Nc1cccc(OC)c1`, the figure is 0.139%; as for `COc1ccc(CCNC(=O)C2CCCN(S(=O)(=O)c3ccc(OC)cc3)C2)cc1` (stereo unspecified), -14.9%.
Turning to `COc1cc(-c2nc(S(=O)(=O)c3ccc(Cl)cc3)c(N(C)C)o2)cc(OC)c1OC`, the Potency was 8.2 µM (active).
Take `CCC(C)N(C(=O)CSc1ncnc2c1cnn2-c1ccccc1)C1CCS(=O)(=O)C1` (stereo unspecified): the “activity change, negative = inhibition” value was -23.7%.
As to `COc1ccc(Nc2cc(C)nc(-n3nc(C)cc3C)n2)cc1`, the “activity change, negative = inhibition” value is 9.95%.
On the same count and under the same terms, the result for `O=C(CCNC(=O)c1ccccc1Cl)NCc1ccco1` reads 4.02%.
`CCOc1ccc(NC(=O)COc2ccc(S(=O)(=O)N3CCCC3)cc2)cc1`: the “activity change, negative = inhibition” value is 0.975%.
On the same count and under the same terms, as for `Cc1ccc(C)c(OCCC(=O)Nc2cccc(S(=O)(=O)N3CCCC3)c2)c1`, the figure is -28.4%; as for `O=C(O)C1CCCN(S(=O)(=O)c2cccc3cccnc23)C1` (stereo unspecified), 5.15%.
